# Measured values from ChEMBL document CHEMBL3988442, “University of Dundee, Small-Polar-MMV Screening Library” (2021).
# The whole screen tested about 69,000 compounds, of which about 950 (1.4%) showed an effect of 50% or more. Shown is part of a subset that was picked to be rich in strong results.
# Tested on: Mycobacterium tuberculosis
# Experiment: Cornell M. t heat shock assay; also: in the data most compounds retested in dose-response had high values
# Assay type: functional, organism-based
# Parameters: dose or concentration left out as unconfirmed
row,SMILES,Percent Effect [%]
1,O=C1NCCCc2[nH]c(Cc3cccc(Cl)c3)nc21,2.952
2,Cl.NC(=O)C1CNCCN1C(=O)COc1ccccc1 (stereo unspecified),-11.48
3,CC(=O)N1N=C(c2ccccc2)OC1C(=O)NCCN(C(C)C)C(C)C (stereo unspecified),73.05
4,Cc1ccc(-c2nc(CN3CCn4c(C)nnc4C3)cs2)o1,-2.255
5,CO[C@@H]1CCN(Cc2ccoc2)C[C@@H]1Cc1ccccc1.O=C(O)C(F)(F)F,28.11
6,Cc1cc(N[C@H]2CCCN(Cc3ccccc3)C2)n2nc(C)cc2n1,37.52
7,CC(C)c1cc(CN2CCC(N)CC2)no1,-1.347
8,CN(C)c1nc(N)nc(CN2CCCC2c2ccsc2)n1 (stereo unspecified),64.16
9,c1csc(-c2noc(CNCCn3cccn3)n2)c1,-3.991
10,CN(C)C(=O)N1CCC2(CCCN(CCOc3ccccc3)C2)C1.O=C(O)C(F)(F)F (stereo unspecified),-6.162
11,CN1Cc2cc(F)ccc2N(CC(C)(C)O)CCC1=O,56.09
12,COc1c(C)cnc(CNCC(C)C)c1C,-4.994
13,Cc1cnn(CC2CCCCN2Cc2nccn2CC(F)(F)F)c1 (stereo unspecified),52.97
14,COc1ccc(CNC(=O)Cn2ccc3sccc3c2=O)cc1,-0.6252
15,O=C(Cc1ccc(F)cc1)N1CCn2cc(Cn3cccn3)nc2C1.O=C(O)C(F)(F)F,1.862
16,CCNC(=O)c1ccnc(N2CCCC(COc3ccccc3C)C2)c1 (stereo unspecified),-1.28
17,Cc1nonc1OCCNc1ncnc2sc3c(c12)CCNC3,19.66
18,CCN1CCOCC2(CCCN(C(=O)c3conc3C)C2)C1.O=C(O)C(F)(F)F (stereo unspecified),-3.777
19,Cc1ccn(-c2ccccc2NCc2cscn2)n1,-34.26

row,SMILES,Percent Effect [%]
1,CC(C)COC(=O)N1CC(=O)N(CCc2ccccc2)CC(O)C1 (stereo unspecified),34.47
2,Cc1nc(N2CCOCC2)nc2c1CCN(Cc1cccnc1)CC2.O=C(O)C(F)(F)F,5.04
3,Cc1ccc(-c2nc(CNC(C)Cn3cccn3)cs2)o1 (stereo unspecified),55.14
4,O=C(Cc1cccc(Cl)c1)N[C@@H]1CCNC[C@H]1O,-8.967
5,Cc1nnc(CSc2n[nH]c(-c3ccccn3)n2)o1,13.15
6,O=C1CN(Cc2nnc(-c3ccc(Br)o3)o2)CCN1,51.83
7,COCC(C)N1CCc2onc(-c3ccc(C(F)(F)F)cc3)c2C1 (stereo unspecified),16.68
8,CC(Cn1cccn1)NCc1nc(-c2ccccn2)no1 (stereo unspecified),-7.12
9,CC(NCCn1cccn1)c1ccccc1F (stereo unspecified),-16.32
10,NC(=O)CC1CC2(CCNCC2)c2cc(F)ccc21.O=C(O)C(F)(F)F (stereo unspecified),15.23
11,CC(C)CC(NCc1cscn1)c1ccccn1 (stereo unspecified),27.38
12,COc1cc(CN2CCCC2)ccc1OC12CCCN(CC1)C2 (stereo unspecified),-26.73
13,COc1ccc(C[C@H]2CN(C(=O)c3ccc(C)nc3)CC[C@@H]2OC)cc1.O=C(O)C(F)(F)F,-2.913
14,O=C(NC1CCC1)[C@H]1C[C@@H]2CN(C(=O)Nc3ccc(F)cc3)C[C@H]1O2,-5.328
15,CCOCCCn1c(NC(=O)c2cnc(C)s2)nc2ccccc21,-7.023
16,CC(C)CN1CCC2(CCCNC2)C1=O.Cl (stereo unspecified),-13.24
17,CO[C@@H]1CO[C@@]2(CCCN(Cc3nc(C)cs3)C2)C1.O=C(O)C(F)(F)F,0.7459
18,CCc1ccc(-c2cc(C(F)(F)F)nc(N3CCC(N)CC3)n2)cc1,103
19,CC(c1cc(F)ccc1F)N(C)CCS(=O)(=O)CCC(N)=O (stereo unspecified),49.2

row,SMILES,Percent Effect [%]
1,CC(=O)N1N=C(c2ccccc2)OC1C(=O)N(C)CCc1ccccc1 (stereo unspecified),0.1011
2,CC(C)N(C)C[C@H]1C[C@@H]2CN(Cc3ccco3)C[C@@H]2O1.O=C(O)C(F)(F)F.O=C(O)C(F)(F)F,-4.4
3,CC(C)C[C@H](N)c1nnc(SCC(N)=O)o1.Cl,-14.25
4,CC[C@@H]1N(Cc2ccncc2)CCC[C@]12CCC(=O)N2CCOC.O=C(O)C(F)(F)F.O=C(O)C(F)(F)F,-19.31
5,CC(=O)N1[C@H](CN(C)C)C[C@@H]2CN(C(=O)c3cccn3C)CC[C@@H]21.O=C(O)C(F)(F)F,-10.3
6,CCCS(=O)(=O)N1CC(=O)N(Cc2ccccc2OC)CC(O)C1 (stereo unspecified),56.43
7,Cc1[nH]nc2ncc(C(=O)N3CCN(CC(C)O)CC3)cc12.Cl (stereo unspecified),-10.49
8,Cc1nc(N)ncc1C(=O)N1CCCC(CCc2ccc(F)cc2)C1 (stereo unspecified),-19.18
9,O=C(N1CCCC1)N1CCO[C@H]2[C@@H](Oc3ccccn3)CC[C@@H]21.O=C(O)C(F)(F)F,0.1764
10,O=C(O)C(F)(F)F.O=C(O)C(F)(F)F.c1cncc(CN2CCc3ncnc(C4CCOC4)c3CC2)c1 (stereo unspecified),-9.628
11,O=C(Nc1cccnc1)[C@H]1CO[C@H]2CCNC[C@H]2C1.O=C(O)C(F)(F)F.O=C(O)C(F)(F)F,-15.71
12,CCc1nnc2n1CC(CNCC1CCCC1)CC2 (stereo unspecified),-14.79
13,Cc1noc(C)c1CN(C)C(C)c1cccs1 (stereo unspecified),7.19
14,CC(C)NC(=O)N1CCc2ncc(CN3CCOCC3)n2CC1.O=C(O)C(F)(F)F,-16.24
15,COc1ccc(C)cc1CN1CCn2cccc2C1C (stereo unspecified),86.02
16,Cl.c1cc(CNCc2cccc3c2OCCCO3)cc(Cn2cncn2)c1,-3.738
17,O=C(C1CC(F)(F)C1)N1C[C@@H]2CN(CC3CCCC3)CCO[C@@H]2C1.O=C(O)C(F)(F)F,-23.11
18,O=C(O)C(F)(F)F.O=C(O)C(F)(F)F.c1ccc(N2CCC3(COCCN(Cc4cccs4)C3)C2)nc1 (stereo unspecified),0.5206
